STK33 inh: inhibitors of human STK33 kinase. ADP-Glo luminescence, MBP substrate. 27,000 tested, 0.44% active. inhibition, % at 12.5 µM. Q9BYT3; in the data active = inhibition above about 20%
Target sequence (Q9BYT3 whole entry, looked up): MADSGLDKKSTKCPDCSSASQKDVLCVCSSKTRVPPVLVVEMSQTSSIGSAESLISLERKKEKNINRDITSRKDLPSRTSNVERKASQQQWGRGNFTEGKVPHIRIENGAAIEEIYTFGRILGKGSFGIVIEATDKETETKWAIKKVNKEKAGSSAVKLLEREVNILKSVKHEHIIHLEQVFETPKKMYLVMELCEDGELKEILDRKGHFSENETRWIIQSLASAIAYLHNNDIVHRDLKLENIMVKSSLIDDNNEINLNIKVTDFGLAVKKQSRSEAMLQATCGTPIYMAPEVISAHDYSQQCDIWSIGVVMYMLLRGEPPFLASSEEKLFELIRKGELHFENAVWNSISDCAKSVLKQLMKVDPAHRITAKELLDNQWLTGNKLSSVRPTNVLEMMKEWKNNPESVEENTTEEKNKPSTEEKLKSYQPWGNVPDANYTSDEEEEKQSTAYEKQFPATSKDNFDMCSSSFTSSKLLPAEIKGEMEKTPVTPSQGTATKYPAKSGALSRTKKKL
PD-1 reversal: activators reversing PD-1 mediated T-cell inhibition | primary human CD4 T cells, PD-L1 beads, CellTiter-Glo 96 h | activation, % (no concentration beside the values) | 29,000 tested, under 10 active; call rule not given here;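 also: 0% = median vehicle wells and 100% = positive control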
NOMO-1 viab: STK33 inhibitor candidate reducing NOMO-1 cell viability; NOMO-1 AML viability, CellTiter-Glo luminescence, 72 h; inhibition, % (no concentration beside the values); 37,000 tested, 7.5% active; AID 2330; in the data active = inhibition above about 80%
* marks the source's active call; other numbers are inactive results. The entries come from a sample that favours hits as a whole.

What do the screens show for `Cn1cnc(-n2oo2)c1C#N`?
STK33 inh: 0; PD-1 reversal: 4; NOMO-1 viab: 19

Results for CC1=CC(=O)c2c(O)cccc2C1=O ?
STK33 inh: -10; NOMO-1 viab: 105*

How did COc1ccccc1OCCCn1cc(C(=O)c2ccccc2)c2ccccc21 do in these assays?
STK33 inh: 3; NOMO-1 viab: 0

What do the screens show for `c1ccc(CCCN2CCN(CCOC(c3ccccc3)c3ccccc3)CC2)cc1`?
STK33 inh: 3; NOMO-1 viab: 104*

Results for COc1ccc(CN2CCN(CCO)CC2)c(OC)c1C ?
STK33 inh: 0

How did C=C1C(=O)O[C@@H]2[C@H]3C(=C)[C@@H](O)C[C@H]3C(=C)C[C@@H](O)[C@@H]12 do in these assays?
STK33 inh: inconclusive; PD-1 reversal: -5; NOMO-1 viab: 113*

How did CNC(=O)O/N=C/C(C)(C)SC do in these assays?
STK33 inh: 0; NOMO-1 viab: 0

Results for COc1ccc2c(c1OC)C(=O)O[C@@H]2[C@@H]1c2cc3c(cc2CCN1C)OCO3 ?
STK33 inh: 0; NOMO-1 viab: -27

Results for CCC(C)[C@H]1O[C@]2(C=C[C@@H]1C)C[C@@H]1C[C@@H](C/C=C(\C)[C@@H](OC3C[C@H](OC)C(O[C@H]4C[C@H](OC)[C@@H](O)[C@H](C)O4)[C@H](C)O3)[C@@H](C)/C=C/C=C3\CO[C@@H]4[C@H](O)C(C)=C[C@@H](C(=O)O1)[C@]34O)O2 (stereo partly specified) ?
STK33 inh: 4; NOMO-1 viab: 104*

What do the screens show for `CNc1ccc2oc(C[C@@H]3OC4(CC[C@@H]3C)O[C@H](C(C)C(=O)c3ccc[nH]3)[C@H](C)C[C@H]4C)nc2c1C(=O)O` (stereo partly specified)?
STK33 inh: 1; NOMO-1 viab: 120*

Results for OC1CCCCC1N1CCC(c2ccccc2)CC1 (stereo unspecified) ?
STK33 inh: 2; NOMO-1 viab: -1

What do the screens show for `COC[C@H]([C@@H](O)[C@@H](O)C(=O)NCC[C@@H](C)c1nc(/C=C/C[C@H]2OC3(C[C@H](O)[C@H]2C)OC([C@@H](C[C@@H](O)[C@@H](C)[C@@H](O)[C@@H](C)/C=C(C)/C(C)=C/C=C/C(C)=C\C#N)OC)[C@@H](OP(=O)(O)O)C3(C)C)co1)N(C)C` (stereo partly specified)?
STK33 inh: 2; PD-1 reversal: -42; NOMO-1 viab: 139*

Results for N#C/C(=C\c1ccc(O)cc1)C(=O)O ?
STK33 inh: 27*; NOMO-1 viab: 5

What do the screens show for `O=C(O)CCCc1ccc(N(CCCl)CCCl)cc1`?
STK33 inh: 0; NOMO-1 viab: 110*

How did CCc1nc2ccccc2c(=O)n1-c1ccc(OC)cc1 do in these assays?
STK33 inh: 2; PD-1 reversal: 2; NOMO-1 viab: 6

Results for c1ccc2sc(C3(N4CCCCC4)CCCCC3)cc2c1 ?
STK33 inh: 2; NOMO-1 viab: 58

How did CC12CCC3C(CC=C4CC(O)CCC43CO)C1CCC2OC(=O)c1ccccc1 (stereo unspecified) do in these assays?
PD-1 reversal: 0; NOMO-1 viab: 66

How did NCC(=O)Nc1ccc(Br)cc1C(=O)c1ccccc1 do in these assays?
STK33 inh: 3; NOMO-1 viab: 4

Screens (PubChem BioAssay)
